Sampled rows, rich in hits. Any-hit rate of the full collection: about 4.1%.
DAX1 inh-1: NR0B1 (DAX1) inhibition; P51843; HEK293 Gal4-DAX1 luciferase reporter, luminescence; inhibition, % at 6.75 µM; 0.99% of 340,000 active; AID 504766;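 active means inhibition above the mean over all tested compounds plus 3 SD, cut at about 4.2% in these data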;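 further: 0% = DAX1-transfected cells with DMSO and 100% = empty-vector control cells with DMSO; inhibition shows as a rise in luminescence from relieved DAX1 repression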
Target sequence (P51843 207-470 limits assumed): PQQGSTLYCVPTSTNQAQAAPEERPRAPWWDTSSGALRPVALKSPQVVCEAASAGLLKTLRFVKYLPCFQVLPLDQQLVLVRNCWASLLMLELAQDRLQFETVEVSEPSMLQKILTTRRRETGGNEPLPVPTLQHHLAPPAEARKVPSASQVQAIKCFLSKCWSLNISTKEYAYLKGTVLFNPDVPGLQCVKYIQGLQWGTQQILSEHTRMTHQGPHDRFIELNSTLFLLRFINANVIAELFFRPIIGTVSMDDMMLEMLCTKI
hgDAF12 agonist: activates the H. glycines DAF-12 receptor ligand-binding domain; HEK293 GAL4-hgDAF12 UAS-luciferase reporter, agonist luminescence; normalized to butyrate control; activation, % at 6.8 µM; 1.8% of 370,000 active; AID 687014;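 active means activation above a cutoff set at the mean of all screened compounds plus 3 SD, cut at about 10% in these data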;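 further: 0% = DMSO wells and 100% = sodium butyrate wells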
PolyA inhibitor: yeast polyadenylation inhibition | S. cerevisiae SKY197-pL101 polyadenylation reporter, beta-gal luminescence; efflux-impaired pdr1/pdr3 knockout yeast; score 100 = 6 SD above DMSO | 0.02% of 300,000 active | activity score, % at 12 µM;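 active means lowest replicate activity score at least 50, where 100 means six control SD above control mean; inconclusive means lowest score under 50 but half or more replicates reach 50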;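 further: yeast exposed to compound for 9 h at 30 °C; higher score means more reporter readthrough which indicates perturbed polyadenylation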
hcDAF12 agonist: activators of H. contortus DAF-12 nuclear receptor | HEK293 hcDAF-12 lit1-tk-luc reporter, luminescence; 0% DMSO, 100% Δ7-dafachronic acid | activation, % at 6.8 µM | 1.4% of 370,000 active | AID 652067;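 active means activation above the mean of all tested compounds plus 3 SD, cut at about 5.5% in these data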;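 further: 100% = response to 3 µM Δ7-dafachronic acid high control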
DAX1 inh-2: blocks DAX1 repression of SF-1 activated StAR promoter | HEK293T StAR-luciferase reporter, SF-1/DAX-1 repression relief | 1.1% of 370,000 active | inhibition, % at 6.8 µM;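 active means inhibition above the mean over all tested compounds plus 3 SD, cut at about 3.6% in these data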;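 further: 0% = DAX-1 cells with DMSO and 100% = cells lacking DAX-1 with DMSO; higher inhibition means more luminescence from relief of DAX-1 repression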
ssDAF12 agonist: activates DAF-12 receptor from parasite S. stercoralis | AID 652126 | activation, % at 6.8 µM | 1% of 370,000 active | HEK293 ssDAF-12/GRIP1 lit1-tk-luc reporter, luminescence; % of 3 µM dafachronic acid response;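 active means activation above the mean over all tested compounds plus 3 SD, cut at about 0.9% in these data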;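 further: 0% = DMSO-only wells and 100% = 3 µM delta7-dafachronic acid wells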
The depositor's hits bear a star; ? = inconclusive; / = no result shown.

SMILES	DAX1 inh-1	hgDAF12 agonist	PolyA inhibitor	hcDAF12 agonist	DAX1 inh-2	ssDAF12 agonist
O=C(NCc1cccs1)C1CCN(S(=O)(=O)c2cccc3cccnc23)CC1	4.3*	0	-7	-2	-1	-1
O=C(O)CC1c2ccccc2CCN1S(=O)(=O)c1ccc(F)cc1 (stereo not given)	0	4	2	0	0	-1
COC(=O)C1=C(C)N(Cc2cccc(C(F)(F)F)c2)C(=NCC2CC2)NC1c1cccc(Cl)c1 (stereo not given)	/	0	/	0	-1	0
O=C(O)c1ccc(S(=O)(=O)c2ccc3c(c2)C(=O)N(NC(=O)c2ccccc2)C3=O)cc1	1	12*	-30	1	2	-1
CC1(C)CC(=O)C([N+](=O)[O-])=C(NCCCC(=O)O)C1	4.5*	-1	-10	1	0	-1
COc1cccc(-n2c(CN3CCN(c4ccc(C)cc4)C(C)C3)nc3ccc([N+](=O)[O-])cc3c2=O)c1 (stereo not given)	-2	1	2	5.8*	-1	0
O=C(CNC(=O)c1cccs1)Nc1ccncc1	-1	1	11	-1	0	-1
C(=N\Nc1nc(-c2ccccc2)cs1)/c1ccco1	1	13*	3	3	1	0
O=C(NCc1ccccc1)c1cc(C2COCCN2C(=O)CCc2ccccc2)on1 (stereo not given)	/	0	/	-1	-1	-1
COc1c(C)cccc1C(=O)Nc1ccc(CN2CCOCC2)cc1	4	7	-9	6.0*	4	-1
O=C(c1ccccc1)c1ccc2ccccc2c1	5.3*	3	/	0	-1	-1
COc1cc(C=NN=c2sc3ccccc3n2C)ccc1OCCO	/	12*	/	-1	2	0
C[C@H]1[C@@H](OC(=O)Nc2cccc(Cl)c2)CC[C@@]23CCCN2C(=O)CCC[C@@H]13	/	-4	/	-1	/	-2
CC(C)[C@@H]1Cc2[nH]n(C)c(=O)c2[C@H](c2ccc(F)cc2)O1	/	-3	/	3	4.1*	0
O=C(O)c1ccc(COc2ccc3ccccc3c2/C=C2/NC(=O)N(c3ccccc3)C2=O)cc1	-1	-2	-11	2	1	1.0*
CCSc1nc2sccc2c(=O)n1-c1ccccc1	-1	2	22	-3	0	-1
O=C(Cc1ccccc1)c1ccc(O)cc1O	0	1	/	-2	-3	-1
CC(C)(C)NC(=O)CSc1nnc(-c2ccccn2)n1-c1ccccc1	4.4*	-2	3	-2	0	-1
CCN1CCN(Cc2ccc(NC(=O)Nc3ccc(OC)cc3)cc2)CC1	4.3*	9	-7	0	0	-1
CC(=O)Nc1ccccc1OCC(=O)NC(C)c1ccccc1 (stereo not given)	-1	1	15	4	0	1.0*
Cc1c(CC(=O)O)c(=O)oc2c(C)c(OCc3nn[nH]n3)ccc12	0	-2	?	0	0	-1
NS(=O)(=O)c1ccc(NC(=O)CSc2nnc(-c3cccs3)o2)cc1	/	4	/	0	-2	-1
COCCNC(=O)C1(C)C=CC2(CCCCC2)N1C(=O)c1ccccc1 (stereo not given)	4.7*	2	15	0	0	-1
CC(C)(O)C#Cc1ccc(C(=O)NCc2ccccc2F)cc1	0	3	-1	0	0	0
CCOC(=O)c1cnc2c(N=Nc3cccc(Cl)c3)c(N)nn2c1N	/	1	/	1	0	-1
SMILES	DAX1 inh-1	hgDAF12 agonist	PolyA inhibitor	hcDAF12 agonist	DAX1 inh-2	ssDAF12 agonist
O=C(C(=O)N1CCN(C(=O)c2ccccc2C(F)(F)F)CC1)c1cccc(C(F)(F)F)c1	/	-2	/	-1	0	0
COCCNCC(=O)Nc1ccc(C)c(S(=O)(=O)N2CCCCC2)c1	4.3*	-2	8	0	1	-1
COc1ccc(OC)c(CN(CC(F)(F)F)S(=O)(=O)c2ccccc2Br)c1	/	-1	/	-1	0	-1
CCCNC(=O)C1(C)CCCN(C(=O)c2cccc(C(F)(F)F)c2)C1 (stereo not given)	/	2	/	0	0	-1
C=CCn1c(SCC(=O)O)nnc1-c1ccco1	/	0	/	1	0	-2
CC(=O)c1ccc(N(C(=O)Cn2nnc(-c3ccccc3)n2)C(C(=O)NC2CCCCC2)c2ccccn2)cc1 (stereo not given)	-1	0	0	-2	0	-1

Bioassay records (PubChem BioAssay)
